# Compound activity from PubChem.
# Hits are enriched below; roughly 1.9% of the tested compounds scored in any of these assays.
# PfHsp40 rescue: rescue of yeast from PfHsp40 toxicity, primary screen, S. cerevisiae, ATP luminescence | S. cerevisiae expressing PfHsp40, growth rescue | growth rescue, % at 12.5 µM | hit rate 0.68% among 340,000 | AID 504582, 2011; in the data active = growth rescue above about 28%, passing the limit was not always enough; inconclusive = no clear call, values can overlap the other calls;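 note: yeast W303a lacking pdr1 and pdr3 grown in galactose medium; growth measured after three days at 30 °C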
# RecA splice inh: Mtb RecA intein splicing inhibitors, primary screen, biochemical, fluorescence, HTS; cell-free RecA intein splicing; inhibition, % (test concentration not listed); hit rate 0.75% among 290,000; AID 2221, 2009; in the data active = inhibition above about 30%; inconclusive = no clear call, values can overlap the other calls;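 note: 0% = vehicle wells and 100% = reference inhibitor control wells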
# Target sequence (P9WHJ3 whole entry, looked up, canonical isoform): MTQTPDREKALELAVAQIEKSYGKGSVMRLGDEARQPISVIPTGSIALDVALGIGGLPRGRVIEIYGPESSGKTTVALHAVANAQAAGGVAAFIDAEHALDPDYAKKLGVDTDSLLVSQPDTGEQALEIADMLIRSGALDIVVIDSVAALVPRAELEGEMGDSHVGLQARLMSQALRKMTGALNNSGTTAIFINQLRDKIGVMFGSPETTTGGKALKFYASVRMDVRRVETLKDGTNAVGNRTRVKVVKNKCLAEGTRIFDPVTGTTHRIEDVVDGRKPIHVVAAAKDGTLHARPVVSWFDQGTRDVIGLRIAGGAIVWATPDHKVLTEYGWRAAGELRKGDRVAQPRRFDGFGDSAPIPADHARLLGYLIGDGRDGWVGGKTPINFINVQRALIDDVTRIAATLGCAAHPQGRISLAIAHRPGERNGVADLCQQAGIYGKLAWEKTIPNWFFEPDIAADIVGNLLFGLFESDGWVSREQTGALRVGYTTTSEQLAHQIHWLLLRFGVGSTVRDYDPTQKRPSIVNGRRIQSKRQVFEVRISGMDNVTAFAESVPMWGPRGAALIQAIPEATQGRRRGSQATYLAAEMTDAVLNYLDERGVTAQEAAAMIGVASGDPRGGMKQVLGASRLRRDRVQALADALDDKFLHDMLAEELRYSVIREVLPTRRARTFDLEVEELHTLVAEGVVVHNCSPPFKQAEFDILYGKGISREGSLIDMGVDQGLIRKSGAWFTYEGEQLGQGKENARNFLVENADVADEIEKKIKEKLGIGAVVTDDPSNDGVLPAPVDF
# PrPC TRFRET: inhibitors of human cell surface prion protein PrPC, primary screen, cell-based, TR-FRET; Major prion protein (Homo sapiens), P04156; TR-FRET read-out; inhibition, % at 13.8 µM; hit rate 0.43% among 370,000; in the data active = inhibition above about 24%; note: 0% = median of the test wells and 100% = reference compound wells
# PrP UTR inh: inhibition of PrP 5' UTR reporter expression; cell-based PrP 5' UTR mRNA reporter, plate reader; inhibition, % (concentration not given with the values); hit rate 0.35% among 340,000; AID 488862, 2010; in the data active = inhibition above about 52%; note: 0 = median of the neutral control wells
# SSB-PriA inh: inhibitors of Klebsiella pneumoniae PriA binding to SSB C-terminal tail, primary screen, biochemical, AlphaScreen. inhibition, % at 33 µM. AlphaScreen SSBct-PriA binding, biotinylated peptide. PriA–SSB C-terminal tail interaction (Klebsiella pneumoniae). hit rate 0.6% among 430,000; in the data active = inhibition mostly above about 37%, no sharp cut-off; inactive = mostly below about 20%;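 note: plate controls were negative control peptide for no effect and reference peptide for full effect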
# BJeLR lethal: MLPCN primary cell-based screen for lethality selective to Ras in HRASV12 cells; BJeLR (HRASV12) viability, CellTiter-Glo ATP luminescence, 48 h; inhibition, % (no concentration beside the values); hit rate 0.17% among 300,000; AID 1554, 2009; in the data active = inhibition above about 50%; inconclusive = no clear call, values can overlap the other calls
# PrPC TRFRET cf: confirmation of inhibitors of cell surface human prion protein, confirmation, cell-based, TR-FRET; shares compounds with PrPC TRFRET; cell surface PrPC level; inhibition, % at 13.8 µM; hit rate 65% among 1,500; in the data active = inhibition above about 25%
# LD9 cytotox: cytotoxicity in LD9 cells, cytotoxicity control for cell surface PrPc inhibitor project, cell-based, luminescence, high throughput; AID 743201, 2013; inhibition, % at 13.8 µM; shares compounds with PrPC TRFRET; hit rate 29% among 1,500; luminescence viability; in the data active = inhibition above about 9.5%
# * hit, by the source's call; ? = inconclusive; . = not tested or not shown; ! = repeats disagree.
SMILES,PfHsp40 rescue,RecA splice inh,PrPC TRFRET,PrP UTR inh,SSB-PriA inh,BJeLR lethal,PrPC TRFRET cf,LD9 cytotox
CCCS(=O)(=O)Nc1cccc(-c2ccc(=O)n(C)n2)c1,.,.,.,.,4.0,.,.,.
Cc1cccc(N2CCN(S(=O)(=O)CCNC(=O)c3n[nH]c4ccccc34)CC2)c1,.,.,.,.,11.0,.,.,.
CCc1ccc(NC(=O)C(C)Sc2nc(-c3ccco3)c(C#N)c(=O)[nH]2)cc1 (stereo unspecified),-0.1,4.5,27.9*,-1.5,-2.4,-3.7,16.4,-9.0
CCCC(=O)Nc1ccc(C(=O)NNC(=S)NC(=O)c2ccc(Br)o2)cc1,-1.8,-0.2,32.4*,-0.9,-6.5,0.2,0.4,-3.5
Cc1ccc(Cc2c(-c3ccco3)nc3c(C)cc(Br)cn23)cc1,.,.,36.7*,.,.,.,55.5*,-1.7
CCOC(=O)N1CCN(C(=O)CSc2ccc(NC(=O)c3ccco3)nn2)CC1,.,.,.,.,-7.0,.,.,.
O=C(NCc1ccccc1)C(=O)Nc1nc(C23CC4CC(CC(C4)C2)C3)cs1,-0.2,2.0,1.4,4.6,2.4,8.2,.,.
CCOc1ccc(Nc2nc(NCC3CCCO3)c3ccccc3n2)cc1 (stereo unspecified),10.3,12.0,33.7*,-6.5,30.1,11.0,30.1*,32.3*
C=C1C(=O)C23C(O)C1CCC2C12CCCC(C)(COC(C)=O)C1C(O)C3(O)OC2 (stereo unspecified),-0.6,.,75.2*,-29.9,-8.5,.,77.4*,93.2*
Oc1c(CN2CCCCC2)cc(Br)c2cccnc12,4.9,0.1,31.9*,22.8,77.7,6.3,3.6,16.1*
COc1ccc(C(=O)N2CCC(c3nnc(C4CC4)o3)CC2)cc1OC,.,.,.,.,-10.0,.,.,.
Fc1ccccc1COc1ccc(Br)cc1CNCc1ccncc1,241.6*,1.9,24.8*,-8.7,-10.1,-5.9,22.6,16.9*
CC(=O)CSc1nc(-c2cccs2)c(C#N)c(=O)[nH]1,-0.4,0.7,91.0*,-10.2,-3.6,-3.7,98.6*,-4.5
CCN(CC)S(=O)(=O)c1cc(C(=O)Nc2ccncc2)ccc1Cl,-1.3,-0.2,26.1*,-0.8,-17.0,2.3,20.3,16.6*
O=C(O)c1c[nH]c2cc(F)cc(F)c2c1=O,.,.,.,.,-2.0,.,.,.
Cc1ccc(Nc2nc(NCc3ccco3)c3ccccc3n2)cc1,1.7,11.3,35.2*,-88.2,4.1,13.4,43.2*,24.2*
CCOC(=O)c1c(C)oc2c1c(C=NC(C)c1ccccc1)c(O)c1ccccc12 (stereo unspecified),.,.,.,.,2.0,.,.,.
O=C(c1ccc(C(F)(F)F)cc1)C1CCCN(Cc2ccncc2)C1 (stereo unspecified),2.9,2.0,28.5*,-16.2,-4.8,19.1,23.2,11.5*
COc1ccccc1-c1n[nH]c(=S)n1-c1ccccc1,-1.4,1.8,48.4*,-25.0,0.3,2.9,61.1*,5.9
CCC(=O)Nc1cccc(-c2ccc(N3CCC(C)CC3)nn2)c1,1.4,1.7,-8.0,24.1,-7.0,-12.6,.,.
CO[C@@H](CNC(=O)NCCOc1ccccc1)c1ccccc1C,.,.,.,.,-1.0,.,.,.
N#CCCSc1ncnc2c1oc1ccccc12,0.2,0.5,55.2*,-14.0,-6.5,-4.7,46.9*,-5.3
COc1cc(/C=N/NC(=O)c2ccc(CN(C)S(=O)(=O)c3ccc(C)cc3)cc2)ccc1O,-0.3,1.1,27.8*,-11.2,.,4.1,12.7,-0.7
Cc1ccc(NC2=C(Cl)C(=O)c3ccccc3C2=O)cc1,-0.5,3.8,-6.0,-59.9,11.4,7.4,.,.
COc1cccc(-n2nc3c(=S)[nH]nc(C)c3c2C)c1,2.5,-2.1,17.0,-17.1,-8.1,-5.0,.,.
SMILES,PfHsp40 rescue,RecA splice inh,PrPC TRFRET,PrP UTR inh,SSB-PriA inh,BJeLR lethal,PrPC TRFRET cf,LD9 cytotox
COc1cccc(NC(=O)CCC2CCN(C(=O)C3CC=CCC3)CC2)c1 (stereo unspecified),0.0,-0.1,29.4*,-8.4,-8.4,4.6,7.9,-3.2
Cc1ccc(C(=O)Nc2ccc(CC(=O)O)cc2)o1,-1.1,-0.4,-5.1,-21.0,-4.4,-3.2,.,.
O=C(COc1ccc2ccccc2c1Br)NC(=S)Nc1cccc(CO)c1,5.9,1.6,61.2*,-36.8,-13.1,-3.0,66.1*,-7.7
Cc1ccc(NC(=O)c2cc(S(=O)(=O)N(C)C)ccc2N2CCCC2)cc1S(=O)(=O)N(C)C,-0.3,2.4,44.0*,2.3,4.3,-0.2,37.0*,-5.2
CN1CCN(C2=C(Cl)C(=O)N(c3cccc(Cl)c3)C2=O)CC1,3.5,22.5,-0.9,-26.2,9.9,-6.8,.,.
CN(C)S(=O)(=O)c1ccc(N2CCCC2)c(C(=O)Nc2nc3ccccc3s2)c1,0.0,6.5,60.5*,-35.7,4.6,7.1,60.9*,-4.9
CCOC(=O)c1sc(NC(=O)Nc2ccccc2)cc1C,0.6,7.7,35.2*,-69.9,0.7,0.0,25.4*,21.8*
O=S(=O)(c1cccc(Cl)c1)N(CCc1cccs1)Cc1ccco1,.,.,.,.,-26.0,.,.,.
COc1ccc(-c2cnnn2-c2ccc(NC(=O)c3ccc(S(=O)(=O)N4CCCCC4)cc3)cc2)cc1OC,0.0,3.6,31.8*,4.0,-3.0,2.5,19.0,-12.5
CN(C)S(=O)(=O)c1ccc(N2CCCC2)c(C(=O)Nc2nc3ccc(F)cc3s2)c1,0.4,-7.8,11.1,-24.3,2.5,4.0,.,.
COc1cccc(N2CCN(c3nc(-c4ccccc4C)cc(=O)[nH]3)CC2)c1,108.0*,-0.9,30.6*,-2.8,21.2,6.1,32.6*,14.2*
O=S(=O)(Nc1ccc(Cc2ccncc2)cc1)c1ccc(Cl)cc1,0.1,0.6,40.3*,-16.1,-14.8,0.2,37.9*,-1.2
N#Cc1c(-c2ccco2)nc(SCC(=O)Nc2cccc(Cl)c2)[nH]c1=O,-1.3,.,77.7*,-17.5,-10.9,-3.2,112.9*,-4.0
CCSc1nc(N)c2c3c(sc2n1)CCC3,1.0,-2.5,25.0*,-48.5,-11.8,0.4,39.1*,-3.4
CCOC(=O)c1sc(NC(=O)c2ccc(C(C)=O)cc2)nc1-c1ccccc1,.,.,.,.,-1.0,.,.,.
CCCOc1ccc(C(=O)NNC(=S)NC(=O)c2ccccc2)cc1,-1.7,1.9,1.4,-5.4,3.4,6.8,.,.
NC(N)=N/N=C/c1cn(-c2ccccc2)nc1-c1cccs1,0.9,.,27.0*,-8.4,.,17.8,3.0,59.6*
C=C(C)C(=O)Nc1cccc(C2=NOC3(C2)C[C@@H](C(N)=O)N(C(=O)[C@H]2CCC(=O)N2)C3)c1 (stereo partly specified),-0.6,1.0,49.9*,-10.6,-5.1,5.7,38.2*,-2.1
